Experiment [1] can be described thus: AP1 Signaling Pathway (AID 357).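 Note: ME-180 reporter cells stimulated with EGF at its EC50 level; % is set by controls: 0 for no effect and ±100 for the full control effect.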 In short, it runs like this:
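In this screen, ME-180 cells in Opti-MEM with 0.5% dialyzed FBS received EC50 EGF and compound titrations for 5 h. AP-1 reporter beta-lactamase was detected via CCF4 ratio, giving AC50 for positive and negative modulators.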

Experiment [2] deals with Cytochrome P450 1A2 (Homo sapiens) (UniProt P05177). The experiment can be described thus: p450-cyp1a2 (AID 410; calls by dose curve; note: potency is the fitted concentration of half-maximal effect;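 for activity change, negative = inhibition: -100% = full effect of reference inhibitor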). In short, it runs like this: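 20nM CYP1A2, 100uM Luciferin-ME (=Km), 100mM KPO4; cpd 10 min RT; +NADPH regen, 60 min RT; stop/detect 20 min; luminescence. Normalized to furafylline 57 uM = full inhibition.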
Cytochrome P450 1A2 (Homo sapiens), sequence (P05177 whole entry, looked up): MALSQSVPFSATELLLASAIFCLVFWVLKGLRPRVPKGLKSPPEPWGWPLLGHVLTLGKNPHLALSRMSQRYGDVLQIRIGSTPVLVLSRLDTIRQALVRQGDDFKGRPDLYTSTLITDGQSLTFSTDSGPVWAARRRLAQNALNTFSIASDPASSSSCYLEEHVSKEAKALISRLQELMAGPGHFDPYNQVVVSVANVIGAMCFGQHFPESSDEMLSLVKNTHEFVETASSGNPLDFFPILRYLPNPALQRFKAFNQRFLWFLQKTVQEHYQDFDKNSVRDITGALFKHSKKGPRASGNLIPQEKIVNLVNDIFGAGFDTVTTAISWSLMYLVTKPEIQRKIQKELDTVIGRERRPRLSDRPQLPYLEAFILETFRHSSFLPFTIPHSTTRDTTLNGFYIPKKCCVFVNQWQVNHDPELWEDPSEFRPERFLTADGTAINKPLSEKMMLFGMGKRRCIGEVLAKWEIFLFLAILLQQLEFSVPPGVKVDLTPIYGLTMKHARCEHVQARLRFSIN
Experiment [3] is described as follows: NFAT Signaling Pathway (AID 444).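 Note: carbachol stimulus at about its EC50 of 1 µM final; % is set by controls: 0 for no effect and ±100 for the full control effect.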 Conditions: Jurkat NFAT-bla M1, carbachol, beta-lactamase ratio, 5 h; at 17.2 µM (top of the series) unless noted. In short, it runs like this: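 Jurkat cells with NFAT-driven β-lactamase reporter and co-expressed M1 receptor, stimulated with carbachol (final 1 uM, ~EC50), compound titration, 5 h at 37 °C. CCF4 loaded 1 h at RT; 460/530 nm ratio gave %activity and AC50.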

Experiment [4] can be described thus: Stat Signaling Pathway (AID 446).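 Note: ME-180 cervical cancer cells given 40 pM IL-6 alongside compound; SIE-controlled beta-lactamase reporter measured as 460/530 nm FRET emission ratio; % is set by controls: 0 for no effect and ±100 for the full control effect.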 In short, it runs like this:
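Compound effects on IL-6-induced STAT reporter activity were measured in ME-180 cells. After overnight culture, cells were co-treated with 40 pM IL-6 for 5 hrs before beta-lactamase substrate loading at room temperature.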

Experiment [5] concerns the target Glucocorticoid receptor (Homo sapiens) (UniProt P04150). The experiment can be described thus: GR-EFC Redistribution (AID 451; calls by dose curve; note: potency is the fitted concentration of half-maximal effect). Conditions: CHO-K1 GR-EFC translocation, beta-gal luminescence, 2 h. In short, it runs like this:
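CHO-K1 cells expressing nuclear EA and GR-ED fragments of b-gal; compounds titrated up to 46 uM final, 2 h at 37 C. GR nuclear translocation read as complemented b-gal luminescence after 1 h RT detection.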

Experiment [6] addresses Mitogen-activated protein kinase 10 (Mus musculus) (UniProt Q61831). The experiment can be described thus: JNK3 AlphaScreen Assay (AID 530).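 Note: kinase came from lysate of stimulated human HepG2 cells; signal reports phosphorylation of biotinylated GST-cJun 1-79 at Ser73 with 10 µM ATP; % is set by controls: 0 for no effect and ±100 for the full control effect.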 In short, it runs like this: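 HepG2 lysate (IL-1b/TNFa pre-activated) + biotin-GST-cJun 1-79 + anti-pSer73 cJun; cpd titration, 15 min RT; ATP 10 uM start; Tris pH 7.6, MgCl2, DTT, vanadate; beads in EDTA buffer; AlphaScreen.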
In general terms: In Alpha technology, singlet oxygen from a donor bead excites a nearby acceptor bead.

In experiment [7] the target is 3',5'-cyclic-AMP phosphodiesterase 4B (Homo sapiens) (UniProt Q07343). The experiment can be described thus: qHTS Assay for Inhibitors of PDE-IV (AID 607; active = well fitted activation curve with a large enough effect in the main read-out, with a control signal flat, not every such curve was filed as active; note: % of control where 0% means no effect). In short, it runs like this:
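ACTOne HEK293 cells carry a modified cAMP-gated CNG channel and express endogenous PDE4; plated 1000 cells/well, compounds up to 22.9 uM final. Membrane-potential dye fluorescence (ex 535/em 590) was read; parental cells received 10 uM forskolin + 100 uM RO 20-1724.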
On the technique in general: In qHTS, concentration-response curves come from the screen itself.

A short description of experiment [8]: qHTS Assay for Lipid Storage Modulators (AID 1519; calls by dose curve). Conditions: Drosophila S3 cells, BODIPY lipid droplet/cell ratio, laser cytometry, cells loaded with oleic acid; for activity change, negative = inhibition: at 25.7 µM (top of the series). The method in brief: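 Cells seeded at 5,000 per well were treated with compounds over a concentration series and loaded with oleic acid (400 uM, as added). Lipid droplet fluorescence (488 nm excitation, 500-530 nm channel) was read by laser-scanning cytometry and normalized to 20 uM Triacsin C.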

The target in experiment [9] is Ubiquitin carboxyl-terminal hydrolase 1 (Homo sapiens) (UniProt O94782). The experiment can be described thus: Inhibitors of USP1/UAF1: Pilot qHTS (AID 504865; active = well fitted curve in the direction sought with a large enough effect; an effect the other way counts as inactive or inconclusive;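 note: rhodamine fluorescence freed from ubiquitin-rhodamine substrate followed over time; top concentration of the series differs between compounds; % is set by controls: 0 for no effect and ±100 for the full control effect; nearly all actives have a fitted effect of over 35% in size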). In short, it runs like this:
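Kinetic fluorescence assay: 1nM USP1/UAF1, 15 min compound preincubation, then 150nM Ub-Rho; 480/540 nm.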

Experiment [10] concerns the target Glucocorticoid receptor (Homo sapiens) (UniProt P04150). The experiment can be described thus: GR-GFP Redistribution (AID 450;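 active = compounds whose dose series gives a full or clear partial fitted curve of increased nuclear translocation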; note: potency is the fitted concentration of half-maximal effect). To be noted: U2OS GR-GFP nuclear translocation, laser cytometry, 2 h.
Experiment [11] in a line: S16 Schwann cell viability assay (CellTiter-Glo assay) (AID 624031; active = well fitted curve in the direction sought with a large enough effect; an effect the other way counts as inactive or inconclusive;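 note: plate controls were DMSO-treated cells for no effect and cell-free wells for full effect; nearly all actives have a fitted effect of over 70% in size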). The method in brief: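 Luminescent ATP read-out (CellTiter-Glo) after 24 h compound exposure of native S16 rat Schwann cells at 37 °C. Signals were normalized between cell-free wells and DMSO-treated cells, set as 0% activity.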
Background: ATP-based viability assays read luminescence as a measure of living cells.

The nature of experiment [12]: S16 Schwann cell PMP22 intronic element firefly luciferase assay (AID 624032; active = well fitted curve in the direction sought with a large enough effect; an effect the other way counts as inactive or inconclusive;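 note: plate controls were DMSO for no effect and PTC124 positive control mean for full effect; nearly all actives have a fitted effect of over 30% in size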). In short, it runs like this: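 Rat S16 Schwann cells stably carrying firefly luciferase driven by a PMP22 intronic element, in 10% FBS, treated 24 h at 37 C. ONE-Glo luminescence normalized to PTC124 control and DMSO (0%); curves classed by r2, magnitude and activity.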
Experiment [13] is described as follows: qHTS profiling for inhibitors of Plasmodium falciparum proliferation (AID 504749; active = well fitted curve in the direction sought with a large enough effect; an effect the other way counts as inactive or inconclusive;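 note: 0% = DMSO vehicle and full inhibition = artemisinin control; nearly all actives have a fitted effect of over 60% in size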). To be noted: P. falciparum in erythrocytes, SYBR Green DNA, 72 h, at 12.8 µM (top of the series). The method in brief: (§1)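 SYBR Green fluorescence (ex 485 nm, em 535 nm) reports parasite DNA after 72 h compound exposure of infected red cells at 0.3% parasitemia, 2.5% hematocrit; signal normalized to 0.29 uM artemisinin and vehicle wells.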

The subject of experiment [14] is 3D7. The experiment is described as above. Conditions: P. falciparum in erythrocytes, SYBR Green DNA, 72 h; series mostly up to 12.8 µM. The method in brief: as §1
Experiment [15] relates to AS120. Described as above. To be noted: P. falciparum in erythrocytes, SYBR Green DNA, 72 h; series mostly up to 12.8 µM. The method in brief: as §1
Experiment [16] deals with ATS189. Described as above. To be noted: P. falciparum in erythrocytes, SYBR Green DNA, 72 h; series mostly up to 12.8 µM. The method in brief: as §1
Experiment [17] concerns CP217. The description is as above. Conditions: P. falciparum in erythrocytes, SYBR Green DNA, 72 h; series mostly up to 12.8 µM. In short, it runs like this: as §1
Experiment [18] deals with CP247. Described as above. Conditions: P. falciparum in erythrocytes, SYBR Green DNA, 72 h; series mostly up to 12.8 µM. In short, it runs like this: as §1
The subject of experiment [19] is CP250. The experiment is described as above. To be noted: P. falciparum in erythrocytes, SYBR Green DNA, 72 h; series mostly up to 12.8 µM. The method in brief: as §1
Experiment [20] concerns SC27B. The description is as above. Conditions: P. falciparum in erythrocytes, SYBR Green DNA, 72 h; series mostly up to 12.8 µM. The method in brief: as §1
[21] abbreviates: measured here: cell count channel max response.
[22] abbreviates: measured here: lipid channel max response.

Inconclusive results are not listed. The source made the active and inactive calls. Unless noted, calls come from the whole dose curve; as a rule, active = well fitted curve in either direction with a large enough effect (not every such curve was filed as active); inconclusive = small, poorly fitted or top-dose-only effect, or another doubt; inactive = flat fitted curve, though single readings scatter. Some results are limits rather than exact numbers.

3',5'-cyclic-AMP phosphodiesterase 4B (Homo sapiens), sequence (Q07343 whole entry, looked up): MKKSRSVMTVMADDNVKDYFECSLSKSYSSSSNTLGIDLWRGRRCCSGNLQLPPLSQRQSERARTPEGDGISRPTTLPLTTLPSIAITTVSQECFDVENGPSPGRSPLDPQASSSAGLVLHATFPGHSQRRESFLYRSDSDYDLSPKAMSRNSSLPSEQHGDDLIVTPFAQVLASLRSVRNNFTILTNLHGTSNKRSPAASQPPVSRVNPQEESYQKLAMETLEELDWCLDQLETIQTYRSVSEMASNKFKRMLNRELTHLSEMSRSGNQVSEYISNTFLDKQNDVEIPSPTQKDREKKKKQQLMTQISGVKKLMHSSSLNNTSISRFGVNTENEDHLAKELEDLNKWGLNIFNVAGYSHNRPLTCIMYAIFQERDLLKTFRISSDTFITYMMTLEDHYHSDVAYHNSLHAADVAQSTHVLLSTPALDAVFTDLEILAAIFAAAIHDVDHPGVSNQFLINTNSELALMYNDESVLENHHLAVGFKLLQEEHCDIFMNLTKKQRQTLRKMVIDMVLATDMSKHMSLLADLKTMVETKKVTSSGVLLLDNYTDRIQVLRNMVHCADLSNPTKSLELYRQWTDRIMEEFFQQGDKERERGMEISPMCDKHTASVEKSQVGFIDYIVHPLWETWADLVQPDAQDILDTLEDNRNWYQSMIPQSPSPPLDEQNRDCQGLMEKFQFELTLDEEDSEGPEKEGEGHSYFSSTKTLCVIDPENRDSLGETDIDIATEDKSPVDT
Ubiquitin carboxyl-terminal hydrolase 1 (Homo sapiens), sequence (O94782 whole entry, looked up): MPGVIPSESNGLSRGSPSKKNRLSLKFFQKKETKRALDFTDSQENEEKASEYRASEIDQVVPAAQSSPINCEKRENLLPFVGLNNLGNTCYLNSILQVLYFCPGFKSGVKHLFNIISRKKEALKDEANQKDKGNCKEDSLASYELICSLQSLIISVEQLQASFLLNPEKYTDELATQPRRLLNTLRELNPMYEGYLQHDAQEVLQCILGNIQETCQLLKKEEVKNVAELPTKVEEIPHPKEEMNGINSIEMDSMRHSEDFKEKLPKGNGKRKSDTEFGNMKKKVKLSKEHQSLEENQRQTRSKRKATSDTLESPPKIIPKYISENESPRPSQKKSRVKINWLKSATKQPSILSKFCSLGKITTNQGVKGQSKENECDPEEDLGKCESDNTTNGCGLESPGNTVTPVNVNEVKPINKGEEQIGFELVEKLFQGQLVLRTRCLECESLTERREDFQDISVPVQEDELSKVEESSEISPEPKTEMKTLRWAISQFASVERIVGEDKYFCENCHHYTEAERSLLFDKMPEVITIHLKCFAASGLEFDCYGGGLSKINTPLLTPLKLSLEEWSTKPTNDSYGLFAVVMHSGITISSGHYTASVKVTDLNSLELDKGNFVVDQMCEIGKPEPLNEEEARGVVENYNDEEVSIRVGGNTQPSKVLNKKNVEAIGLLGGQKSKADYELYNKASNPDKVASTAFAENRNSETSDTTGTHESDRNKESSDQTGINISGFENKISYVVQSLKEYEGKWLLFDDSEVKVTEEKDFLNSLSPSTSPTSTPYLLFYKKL
Glucocorticoid receptor (Homo sapiens), sequence (P04150 whole entry, looked up, the tested form may be a part): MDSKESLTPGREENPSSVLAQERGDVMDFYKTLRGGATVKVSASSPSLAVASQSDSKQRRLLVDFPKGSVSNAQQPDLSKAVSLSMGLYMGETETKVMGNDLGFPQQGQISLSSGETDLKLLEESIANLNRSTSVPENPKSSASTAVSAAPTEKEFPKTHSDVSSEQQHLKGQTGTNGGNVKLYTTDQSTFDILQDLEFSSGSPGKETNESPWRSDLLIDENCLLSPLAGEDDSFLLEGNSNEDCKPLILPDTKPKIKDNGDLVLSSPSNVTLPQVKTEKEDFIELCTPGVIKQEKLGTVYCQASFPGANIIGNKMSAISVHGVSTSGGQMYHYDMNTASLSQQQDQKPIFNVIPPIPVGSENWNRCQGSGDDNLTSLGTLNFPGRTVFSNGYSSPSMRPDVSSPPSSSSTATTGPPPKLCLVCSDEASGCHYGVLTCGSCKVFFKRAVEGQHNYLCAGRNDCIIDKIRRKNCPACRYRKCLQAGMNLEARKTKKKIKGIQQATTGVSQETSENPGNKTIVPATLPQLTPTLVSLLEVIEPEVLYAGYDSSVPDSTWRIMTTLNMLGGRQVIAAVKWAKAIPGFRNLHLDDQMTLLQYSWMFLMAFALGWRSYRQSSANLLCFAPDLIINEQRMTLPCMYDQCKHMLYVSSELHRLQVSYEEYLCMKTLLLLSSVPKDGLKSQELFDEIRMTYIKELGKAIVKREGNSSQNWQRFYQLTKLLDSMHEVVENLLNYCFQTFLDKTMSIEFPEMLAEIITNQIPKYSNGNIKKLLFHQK

On to `OC[C@@H](O)CN1CCN(c2ccccc2)CC1`, for which the call in [1], in experiment [4] and in [7] was inactive. Besides, the Potency entry in experiment [2], in [6] and in experiment [9] was “inactive” in each case. Besides, the activity change, negative = inhibition in experiment [3] is 3.85% (inactive); in experiment [8], 0.251% (inactive). Further, the Potency in experiment [5] is > 20.6 µM (inactive). Besides, the max response in [8] (setting [21]) is -9.92%; in experiment [8] (setting [22]), -7.93%.

On to `C[C@H](N)CCCC(C)(C)O`, for which the result in experiment [1], in experiment [4] and in experiment [7] was inactive. The Potency entry in experiment [2], in [6] and in experiment [9] was “inactive” each time. The figures for the activity change, negative = inhibition in experiment [3] and in experiment [8] were -3.85% (inactive) and -0.344% (inactive), respectively. The Potency in experiment [10] is > 20.6 µM (inactive). The max response in experiment [8] (setting [21]) was 0.317%; in experiment [8] (setting [22]), 0.936%.

With `C[C@]12C=CC(=O)C=C1CC[C@@H]1[C@H]3C[C@@H](O)[C@](O)(C(=O)CO)[C@@]3(C)C[C@H](O)[C@]12F`, the molecule was called inactive in [1], in experiment [4] and in experiment [7]. Moreover, the Potency entry in experiment [2], in [6] and in experiment [9] was “inactive” throughout. In addition, the activity change, negative = inhibition in [3] is 7.24% (inactive); in experiment [8] it was -1.03% (inactive). For the same molecule, in experiment [5], the Potency was 0.0827 µM (active). The max response in experiment [8] (setting [21]) was found to be 6.41%; in [8] (setting [22]), 6.57%.

Regarding `CO/N=C(\C(=O)N[C@@H]1C(=O)N2C(C(=O)O)=C(COC(N)=O)CS[C@@H]12)c1ccco1`, the result in experiment [1], in experiment [4] and in experiment [7] was inactive. For the same molecule, the Potency result in experiment [2], in experiment [6] and in experiment [9] was “inactive” each time. Moreover, the activity change, negative = inhibition is 6.11% (inactive) in [3] and 1.43% (inactive) in experiment [8]. The Potency in [10] and in [5] was > 20.6 µM (inactive) in each case. The max response in [8] (setting [21]) was -5.14%; in [8] (setting [22]), -2.21%.

For the molecule `CN1CC[C@@]23c4ccccc4N[C@H]1[C@]21CCN(C)[C@@H]3Nc2ccccc21`, the molecule was classed as inactive in [1], in [4] and in experiment [7]. The Potency entry in [2], in experiment [6] and in experiment [9] was “inactive” in each case. Besides, the activity change, negative = inhibition is -9.09% (inactive) in experiment [3] and -2.36% (inactive) in [8]. Further, in experiment [5], the Potency was > 20.6 µM (inactive). The max response was -9.01% in [8] (setting [21]) and -11.8% in [8] (setting [22]).

As for `CC(C)(C)CC(C)(C)c1ccc(OCOCCOCCO)c(Cc2cc(C(C)(C)CC(C)(C)C)cc(Cc3cc(C(C)(C)CC(C)(C)C)ccc3OCOCCOCCO)c2OCOCCOCCO)c1`, the molecule was classed as inactive in [1], in [4] and in [7]. Further, the Potency result in experiment [2] and in experiment [6] was “inactive” throughout. For the same molecule, the activity change, negative = inhibition in [3] is -20.3% (inactive); in experiment [8], -6.93% (inactive). The Potency in experiment [10] and in [5] was > 20.6 µM (inactive) each time. Moreover, the max response in experiment [8] (setting [21]) was -10.1%; in experiment [8] (setting [22]), -15.2%.

For `CC(=O)N[C@@H](CC(=O)O)C(=O)O`, the outcome in experiment [1], in experiment [4] and in [7] was inactive. The Potency result in experiment [2], in [6] and in [9] was “inactive” in each case. Moreover, the activity change, negative = inhibition in [3] is -10.7% (inactive); in experiment [8] it was -1.04% (inactive). The Potency in [5] was > 20.6 µM (inactive). In addition, the results for the max response in experiment [8] (setting [21]) and in experiment [8] (setting [22]) were -3.12% and -4.28%, respectively.

As for `O=C(Nc1ccccc1)OC[C@H](CN1CCCCC1)OC(=O)Nc1ccccc1`, the outcome in experiment [1], in experiment [4], in [7] and in experiment [11] was inactive. The Potency in [2] is 12.6 µM (active); in experiment [5] it was > 20.6 µM (inactive). Besides, the activity change, negative = inhibition was -6.24% (inactive) in [3] and -4.16% (inactive) in experiment [8]. Besides, the Potency result in [6], in [12], in experiment [14], in [15], in experiment [16] and in experiment [17] was “inactive” each time. Further, the Potency result in experiment [18], in [19] and in experiment [20] was “inactive” in each case. Moreover, the figures for the max response in [8] (setting [21]) and in experiment [8] (setting [22]) were -5.88% and -11%, respectively. Also, the activity, negative = inhibition in [13] (parasite line A) was -1.15% (inactive); in [13] (parasite line B) it was -2.24% (inactive).

The values above are taken from PubChem BioAssay (NCATS).
